Results: PubChem BioAssay AID813 (Sanford-Burnham Center for Chemical Genomics, 2007)
Out of some 64,000 compounds screened, fewer than 10 were called active.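 How the source made its calls: active means activation factor of at least 2 at 20 µM, relative to controls; inactive means the rest.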 Not all results are given here.

What follows are compounds tested against Alkaline phosphatase, tissue-nonspecific isozyme (Homo sapiens) (UniProt P05186) (assay: stimulation of alkaline phosphatase TNAP activity – biochemical, luminescent, intermediate phosphate acceptor level, primary screen (AID 813)). Details: purified TNAP, CDP-star luminescence, 100 mM DEA, 30 min; at 20 µM; active compounds read high; scale: 0 levamisole-inhibited, 1 vehicle-only enzyme.
Sequence of Alkaline phosphatase, tissue-nonspecific isozyme (Homo sapiens) (P05186 whole entry, looked up): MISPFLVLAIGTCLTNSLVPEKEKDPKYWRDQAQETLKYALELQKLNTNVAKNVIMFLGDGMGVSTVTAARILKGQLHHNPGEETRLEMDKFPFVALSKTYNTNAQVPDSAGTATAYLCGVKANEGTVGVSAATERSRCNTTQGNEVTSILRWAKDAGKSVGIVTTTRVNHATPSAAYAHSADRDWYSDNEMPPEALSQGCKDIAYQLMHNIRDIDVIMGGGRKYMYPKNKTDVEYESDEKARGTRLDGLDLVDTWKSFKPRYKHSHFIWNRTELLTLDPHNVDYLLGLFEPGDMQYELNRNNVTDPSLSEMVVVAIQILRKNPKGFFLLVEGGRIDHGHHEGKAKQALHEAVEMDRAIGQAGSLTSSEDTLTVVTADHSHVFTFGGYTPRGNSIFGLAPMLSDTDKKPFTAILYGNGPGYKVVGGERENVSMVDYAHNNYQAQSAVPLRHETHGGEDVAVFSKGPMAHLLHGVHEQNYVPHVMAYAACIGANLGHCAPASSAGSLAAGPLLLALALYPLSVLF

Activation factor, inactive:
O=C(CSC1=Nc2ccccc2C2=NC(c3ccccc3)C(=O)N12)NCC1CCCO1 (stereo not drawn) 0.9
Cc1ccnc(N2CCCC(C(=O)Nc3cc(F)ccc3C)C2)n1 (stereo not drawn) 0.9
Cc1coc2c(O)cc3c(c12)OC1(N2CCCCC2)C(=O)NCCCC31 (stereo not drawn) 0.9
Clc1ccc(C2CC(c3cccs3)n3ncnc3N2)cc1Cl (stereo not drawn) 1
CCCN1Cc2cccc(C(=O)NCc3ccccc3)c2C1=O 0.9
COc1ccccc1N1CCN(Cc2ccc(OC)c3ccccc23)CC1 0.9
Cc1cc(Cl)c(S(=O)(=O)Nc2ccc3c(c2)OCCO3)cc1OCC(N)=O 0.9
CCOc1cccc(-n2nnnc2-c2ccc(OC)cc2)c1 0.8
O=C1CC(Cc2ccccc2)C(=O)N1c1ccc(Cl)cn1 (stereo not drawn) 1
CSc1cccc(NC(=O)C2CCCN2S(=O)(=O)c2ccc3c(c2)CCC(=O)N3)c1 (stereo not drawn) 0.9
CCC(c1nnnn1Cc1ccco1)N(CCc1ccccc1)Cc1cc2cccc(C)c2[nH]c1=O (stereo not drawn) 0.9
COc1ccc(CCn2nnnc2C(c2ccccc2)N2CCN(C)CC2)cc1OC (stereo not drawn) 1
O=C(OCC(=O)N1CCN(C(=O)c2ccco2)CC1)c1ccccc1Cc1ccccc1 1
CCn1c(=N)n(CC(=O)c2cccc(OC)c2)c2ccccc21 1
CC1(C)Cc2c(C#N)c(SCc3nc4ccccc4[nH]3)nc(N3CCOCC3)c2CO1 1
COc1ccccc1C(=O)Oc1ccc(N2C(=O)CCC2=O)cc1 0.9
Cc1c2cn[nH]c(=O)c2c(C)n1Cc1ccc(F)cc1 0.9
COc1cccc(N2CC(C(=O)Nc3c(C)cccc3C)CC2=O)c1 (stereo not drawn) 1
COc1ccc(C2C3=C(OC(C)=O)c4ccccc4C3=Nc3c2c(=O)n(C)c(=O)n3C)cc1 (stereo not drawn) 0.8
CCOC(=O)c1c(N)c(C#N)nn1-c1ccccc1C(=O)OC 0.8
CCOC(=O)N1CCN(C(=O)Cc2ccc(-n3c(=S)[nH]c4ccccc4c3=O)cc2)CC1 1
COc1cc(OC)c(C(=O)NC2CC(C)(C)NC(C)(C)C2)cc1OC 1
Cc1cc(C(=O)N2CCN(c3ccccn3)CC2)c(C)o1 0.9
CCOc1cc(C)c(Cl)cc1S(=O)(=O)n1nnc2ccccc21 0.9
COc1ccc(C(=O)N(CCN2CCOCC2)CC(=O)NC2CCCC2)cc1OC 0.9
CC1CN(C(=O)CN2C(=O)NC(C)(c3ccccc3)C2=O)CC(C)O1 (stereo not drawn) 0.9
O=C(CCCOc1ccccc1)Nc1cccc(C(=O)O)c1 1
O=C(CC1(O)C(=O)N(CN2CCOCC2)c2ccccc21)c1ccccc1 (stereo not drawn) 0.9
